Where “and” joins values, the source holds several entries; their conditions need not be identical. Identical values can stand only once. Screen size: about 5,500 compounds; about 2,000 (36%) were called active. Inconclusive results (about 18%) are left out. Rule as the data show it: active = normalized growth mostly below about 0.91 (no sharp cut-off); inconclusive = no clear call, values can overlap the other calls; inactive = mostly above about 0.92. Some of the results follow.
Assay: chemical genetic growth profiling, strain panel (AID 1159580);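 also: tested at 20 µM; growth read once vehicle control cultures reached saturation at 30 °C; 1 = growth at the plate median or of vehicle wells; lower values mean less growth of the strain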
Conditions: S. cerevisiae deletion strains, growth OD

Measured: normalized growth

COc1c2ccoc2nc2c(OC)c(OCC(O)C(C)(C)O)ccc12 (configuration not stated)
inactive: locus YAL013W, strain DEP1, active compounds read low 0.992 | locus YAL021C, strain ccr4, active compounds read low 1.04 | locus YAL026C, strain drs2, active compounds read low 1.02 | locus YAL030W, strain snc1, active compounds read low 1.01 | locus YBL061C, strain skt5, active compounds read low 1.02 | locus YBR009C, strain hhf1, active compounds read low 1.02 | locus YBR021W, strain FUR4, active compounds read low 0.992 | locus YBR023C, strain chs3, active compounds read low 1.02 | locus YBR171W, strain sec66, active compounds read low 1.02 | locus YBR229C, strain ROT2, active compounds read low 1 | locus YBR231C, strain swc5, active compounds read low 1.01 | locus YBR279W, strain paf1, active compounds read low 1.01 | locus YCL011C, strain gbp2, active compounds read low 1.03 | locus YCL016C, strain dcc1, active compounds read low 1.02 | locus YCL029C, strain bik1, active compounds read low 0.974 | locus YCL061C, strain MRC1, active compounds read low 1.03 | locus YCL069W, strain vba3, active compounds read low 1.01 | locus YCR088W, strain abp1, active compounds read low 1.02 | locus YDL005C, strain med2, active compounds read low 1.01 | locus YDL035C, strain GPR1, active compounds read low 0.992 | locus YDL040C, strain nat1, active compounds read low 1.01 | locus YDL074C, strain BRE1, active compounds read low 1.02 | locus YDL101C, strain DUN1, active compounds read low 1 | locus YDL134C, strain PPH21, active compounds read low 0.991 | locus YDL185W, strain tfp1, active compounds read low 0.974 | locus YDL192W, strain arf1, active compounds read low 0.984 | locus YDR001C, strain nth1, active compounds read low 1.01 | locus YDR069C, strain doa4, active compounds read low 1.03 | locus YDR101C, strain arx1, active compounds read low 1 | locus YDR137W, strain rgp1, active compounds read low 1.02 | locus YDR150W, strain NUM1, active compounds read low 0.99 | locus YDR159W, strain sac3, active compounds read low 1.01 | locus YDR162C, strain NBP2, active compounds read low 1.02 | locus YDR195W, strain ref2 0.976 | locus YDR297W, strain sur2, active compounds read low 1.02 | locus YDR318W, strain mcm21, active compounds read low 0.981 | locus YDR334W, strain swr1, active compounds read low 1.02 | locus YDR335W, strain msn5, active compounds read low 1.02 | locus YDR388W, active compounds read low 0.997 | locus YDR392W, strain spt3, active compounds read low 0.982 | locus YDR502C, strain sam2, active compounds read low 1.01 | locus YEL003W, strain gim4, active compounds read low 1.01 | locus YEL037C, strain rad23, active compounds read low 1.01 | locus YEL061C, strain CIN8 (second series), active compounds read low 1.01 | locus YEL061C, strain CIN8, active compounds read low 1 | locus YER015W, strain faa2, active compounds read low 1.02 | locus YER016W, strain bim1, active compounds read low 1.01 | locus YER110C, active compounds read low 0.983 | locus YER111C, strain swi4, active compounds read low 1.02 | locus YER155C, strain BEM2 (second series), active compounds read low 1.04 | locus YER155C, strain BEM2, active compounds read low 0.996 | locus YER167W, strain BCK2, active compounds read low 0.972 | locus YFR010W, strain ubp6, active compounds read low 1.02 | locus YGL078C, strain dbp3, active compounds read low 0.983 | locus YGL086W, strain mad1, active compounds read low 0.976 | locus YGL167C, strain pmr1, active compounds read low 1.01 | locus YGL173C, strain kem1, active compounds read low 1.02 | locus YGL227W, strain vid30, active compounds read low 1.02 | locus YGL240W, strain doc1, active compounds read low 1.04 | locus YGL248W, strain PDE1, active compounds read low 0.991 | locus YGL253W, strain hxk2, active compounds read low 1.02 | locus YGR078C, strain PAC10, active compounds read low 1.02 | locus YGR135W, strain pre9, active compounds read low 0.995 | locus YGR229C, strain SMI1, active compounds read low 1.02 | locus YGR252W, strain gcn5, active compounds read low 0.984 | locus YHR013C, strain ard1, active compounds read low 1.03 | locus YHR027C, strain rpn1, active compounds read low 1.01 | locus YHR030C, strain SLT2, active compounds read low 0.99 and 1.02 | locus YHR079C, strain IRE1 (second series), active compounds read low 1 | locus YHR079C, strain IRE1, active compounds read low 1.03 | locus YHR094C, strain hxt1, active compounds read low 0.971 | locus YHR129C, strain ARP1, active compounds read low 1 | locus YHR142W, strain chs7, active compounds read low 1.03 | locus YHR200W, strain rpn10, active compounds read low 0.974 | locus YIL066C, strain RNR3, active compounds read low 0.998 | locus YIL073C, strain SPO22, active compounds read low 0.9 | locus YIL125W, strain kgd1, active compounds read low 0.999 | locus YIR030C, strain dcg1, active compounds read low 0.983 | locus YJL092W, strain hpr5, active compounds read low 1.01 | locus YJL095W, strain BCK1 (second series), active compounds read low 1.01 | locus YJL095W, strain BCK1, active compounds read low 1.05 and 1 | locus YJL115W, strain asf1, active compounds read low 1.02 | locus YJL129C, strain trk1, active compounds read low 1.04 | locus YJL134W, strain LCB3, active compounds read low 0.989 | locus YJL154C, strain vps35, active compounds read low 1.02 | locus YJL164C, strain tpk1, active compounds read low 1.02 | locus YJL166W, strain qcr8, active compounds read low 1.02 | locus YJL168C, strain set2, active compounds read low 0.995 | locus YJL187C, strain SWE1 (second series), active compounds read low 1.01 | locus YJL187C, strain SWE1, active compounds read low 1.01 | locus YJR043C, strain POL32, active compounds read low 0.987 | locus YJR066W, strain TOR1, active compounds read low 0.964
